Measured values: PubChem BioAssay AID1259310 (The Scripps Research Institute Molecular Screening Center, 2017)
Among all 650,000 compounds or so, about 850 (0.13%) were called active. This excerpt belongs to a sample that is enriched for actives. Values without a mark were called inactive. Rule as the data show it: active = normalized activity above about 1.9%; inactive = the rest.

Target: F-box/WD repeat-containing protein 7 (Homo sapiens) (UniProt Q969H0)
Assay: FBW7 E3 ligase activators, primary screen, biochemical, AlphaScreen, human (AID 1259310);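 also: purified mutant Fbw7 with reduced substrate affinity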
Conditions: AlphaScreen FBW7–phospho-cyclin E peptide binding, activator screen; at 26.1 µM; hits give high values

Sequence of F-box/WD repeat-containing protein 7 (Homo sapiens) (Q969H0 whole entry, looked up): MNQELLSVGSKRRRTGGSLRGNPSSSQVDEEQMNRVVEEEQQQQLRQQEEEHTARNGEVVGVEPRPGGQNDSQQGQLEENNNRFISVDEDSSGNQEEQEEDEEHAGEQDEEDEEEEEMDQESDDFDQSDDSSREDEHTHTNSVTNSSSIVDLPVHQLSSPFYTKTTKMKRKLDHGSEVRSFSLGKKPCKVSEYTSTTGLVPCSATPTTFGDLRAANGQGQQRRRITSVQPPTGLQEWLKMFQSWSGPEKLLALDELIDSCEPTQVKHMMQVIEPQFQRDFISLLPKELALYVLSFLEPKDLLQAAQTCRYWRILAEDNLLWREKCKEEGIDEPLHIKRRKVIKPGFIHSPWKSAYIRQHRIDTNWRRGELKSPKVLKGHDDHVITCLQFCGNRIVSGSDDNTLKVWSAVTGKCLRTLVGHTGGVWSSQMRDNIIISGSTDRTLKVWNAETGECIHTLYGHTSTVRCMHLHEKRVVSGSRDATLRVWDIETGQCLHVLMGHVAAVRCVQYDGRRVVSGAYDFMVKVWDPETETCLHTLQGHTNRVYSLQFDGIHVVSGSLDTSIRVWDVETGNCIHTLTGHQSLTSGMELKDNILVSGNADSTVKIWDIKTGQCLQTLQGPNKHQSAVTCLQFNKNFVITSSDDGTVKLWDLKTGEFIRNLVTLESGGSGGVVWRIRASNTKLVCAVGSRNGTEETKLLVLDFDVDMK

Row | SMILES | normalized activity (activation)
1 | O=C1NC(=O)N(c2ccc(Br)cc2)C(=O)/C1=C\C=C\c1ccco1 | -0.18%
2 | COc1cccc(C(=O)N2CCc3ccccc32)c1 | 0.05%
3 | O=C(Nc1ccccc1[N+](=O)[O-])c1cc(S(=O)(=O)Nc2cccc(F)c2)ccc1Cl | -0.02%
4 | COc1ccc(C(c2nnnn2C(C)(C)C)N2CCN(c3ccccc3)CC2)cc1 (centres undefined) | 0.3%
5 | O=C(CSc1ncc(-c2ccccc2)[nH]1)Nc1ccc(Br)cc1 | -0.02%
6 | Cc1cccc(NC(=O)c2ccccc2Nc2ccc(S(=O)(=O)C(F)(F)F)cc2[N+](=O)[O-])c1 | 0.06%
7 | O=c1[nH]c(C2COc3ccc(F)cc3C2)nc2ccc(-c3cn[nH]c3)cc12 (centres undefined) | -0.05%
8 | NC(=O)CSc1ccc2nnc(-c3ccccn3)n2n1 | 69.7% (active)
9 | CCOc1ccc2nc(NC(=O)c3cccc(C(=O)OC)n3)sc2c1 | -0.02%
10 | COc1ccc(SCC(=O)NNC(=S)Nc2ccccc2)cc1 | 2.07% (active)
11 | COc1cc(C2CC(=O)NC3=C2C(=O)CC(C)(C)C3)cc([N+](=O)[O-])c1O (centres undefined) | -0.34%
12 | CCN1C(=O)c2cccc3c(NC(=O)C4CCCN4S(=O)(=O)c4ccc(OC)cc4)ccc1c23 (centres undefined) | -0.03%
13 | Cc1ccccc1CNC(=O)c1ccccc1I | 0.92%
14 | CC1CC(C)CN(CCS(=O)(=O)c2ccc(Oc3ccc(S(=O)(=O)CCN4CC(C)CC(C)C4)cc3)cc2)C1 (centres undefined) | -0.1%
15 | O=c1c(NCCN2CCCCCC2)c(-c2ccc(Cl)cc2)c1=O | 0%
16 | c1cnc(Sc2nnc3ccccn23)nc1 | 0.1%
17 | C=CCNC(=O)c1cc2c(=O)n3cccc(C)c3nc2n1C | 0.17%
18 | CCn1c(=N)n(CC(=O)c2cccc(OC)c2)c2ccccc21 | 2.64% (active)
19 | O=C(COc1cccc([N+](=O)[O-])c1)N/N=C/c1ccc(O)c([N+](=O)[O-])c1 | -0.11%
20 | Nc1ccnc2cc(-c3ccccc3)nn12 | -0.02%
21 | COc1ccccc1-c1cnc2c(NCc3cccs3)nccn12 | -0.21%
22 | CC(C)CC(C(=O)NC1CCCC1)N(C(=O)c1snc(C(N)=O)c1N)C1CCCC1 (centres undefined) | 0.18%
23 | O=C(c1cnsc1)N1CCCC(c2ncncc2-c2ccncc2)C1 (centres undefined) | 0.35%
24 | CCCCNC(=O)CSc1nnc2c(n1)[nH]c1ccccc12 | 0.16%

Row | SMILES | normalized activity (activation)
25 | O=C(CSc1nnc(Nc2ccccc2)s1)c1ccc(F)cc1 | -0.08%
26 | O=C(Nc1ccc(C(=O)Nc2nccs2)cc1)c1ccc2c(c1)C(=O)N(c1ccccc1-c1ccccc1)C2=O | -0.08%
27 | CCn1c(N2CCC(C(=O)NC3CCCCC3)CC2)nc2ccccc21 | 0.16%
28 | CCOC(=O)C1=C(C)N=c2s/c(=C\c3ccc(OCc4ccc([N+](=O)[O-])cc4)c(OC)c3)c(=O)n2C1c1ccc2c(c1)OCO2 (centres undefined) | 0.04%
29 | Cc1ccc2c(c1)N(CC(=O)NC1CC1)C(=O)CO2 | -0.26%
30 | CCOc1ccc(Nc2nc(C)c([N+](=O)[O-])c(Nc3ccc(OC)cc3)n2)cc1 | -0.11%
31 | CC(=O)N(C)c1nc(-c2cccc(N(C)C)c2)ccc1C(=O)NC1CCCCC1 | 1.86% (active)
32 | Cc1c(C(=O)N2CCOCC2)oc2c1-c1nn(CC(=O)NC(C)c3ccccc3)cc1CC2 (centres undefined) | -0.04%
33 | CCN(CC)C(=O)Cn1ncn2c(cc3ccsc32)c1=O | -0.03%
34 | COCC(C)NC(=O)c1ccccc1I (centres undefined) | 0.14%
35 | COc1cccc(-c2nc(-c3ccccc3)c(-c3ccccc3)[nH]2)c1O | -0.07%
36 | COc1cc(CNc2nccn3c(-c4ccc(F)cc4)cnc23)cc(OC)c1OC | 1.85% (active)
37 | CN(C)c1ccc(C(c2nnnn2C(C)(C)C)N2CCN(Cc3ccccc3)CC2)cc1 (centres undefined) | 1.85% (active)
38 | CCOC(=O)CSc1nc2ccsc2c(=O)n1CCc1ccc(OC)c(OC)c1 | 0.46%
39 | COc1ccc(S(=O)(=O)NCC(=O)Nc2cccc(Br)c2)cc1OC | -0.15%
40 | COc1cccc(NC(=O)Nc2cc(OC)cc(OC)c2)c1 | -0.06%
41 | CN(C)c1cccc(Nc2cc(C(=O)NC3CC3)c3ccccc3n2)c1 | 0.31%
42 | O=C(c1cnsc1)N1CCC(c2[nH]ncc2-c2ccncc2)CC1 | 2.18% (active)
43 | Cc1cc(C(=O)NCc2nnc3n2CCN(Cc2ccccc2)CC3)c(C)o1 | -0.06%
44 | COc1cc(Nc2nc(-c3c(C)noc3C)nc3c2ncn3C2CCCCC2)cc(OC)c1OC | -0.17%
45 | Oc1ccccc1-c1nc(-c2cccc(C(F)(F)F)c2)c(-c2ccccc2)[nH]1 | 0.23%
46 | COCc1cc(C)nc(OCC(=O)c2ccccc2)c1C#N | 0.04%
47 | O=C(Nc1ccc(N2CCOCC2)cc1)c1cccc(-n2nccc2NC(=O)C2CC2)c1 | 0.06%
48 | CCN(Cc1ccccc1)C(=O)c1cc2c(=O)n3cccc(C)c3nc2n1C | 3.93% (active)

Row | SMILES | normalized activity (activation)
49 | CCCCOc1ccc(/C=C/c2nc3ccccc3c(=O)n2-c2ccc(C)c(C)c2)cc1 | -0.23%
50 | Cc1c(Cc2ccccc2)c(N2CCCCC2)n2c(nc3ccccc32)c1C#N | 0.12%
51 | Fc1ccc(C2CC(c3cccs3)=NN2c2nc(-c3ccccc3)cs2)cc1 (centres undefined) | -0.01%
52 | COc1c(Cl)cc(Cl)cc1C(=O)Nc1ccccc1[N+](=O)[O-] | -0.17%
53 | CCC1(C)OC(=O)N(C)C1=O (centres undefined) | 2.13% (active)
54 | O=C(CC(=O)c1ccccc1O)c1ccccc1 | 0.25%
55 | COc1ccc(C2CC(c3cccs3)=NN2c2ccccc2)cc1 (centres undefined) | 8.78% (active)
56 | CC(C)c1ccc(OCC(=O)N/N=C/c2cccnc2)cc1 | -0.04%
57 | Cc1ccc(C(=O)NC(C)C(c2cccs2)N2CCN(C)CC2)cc1 (centres undefined) | -0.03%
58 | COc1ccc(Cl)cc1C(=O)Nc1cccc(-c2nc3cc(Cl)ccc3o2)c1C | 0.2%
59 | c1cncc(-c2ncc(-c3ccncn3)c(-c3cccnc3)n2)c1 | 0.02%
60 | CCOc1cc(OCC)cc(C(=O)Nc2cc3nn(-c4ccc(OC)cc4)nc3cc2C)c1 | -0.15%
61 | CCOc1ccc(C(=O)Nc2ccccc2I)cc1[N+](=O)[O-] | -0.08%
62 | Cc1ncn(-c2ccc(Nc3cc(-c4cnn(C(C)C)c4-c4ccc(F)cc4)ccn3)cc2)n1 | 0.79%
63 | COc1ccc(C2(O)CC(C(F)(F)F)=NN2C(=O)CCc2ccccc2)cc1 (centres undefined) | 0.67%
64 | Cc1cc(C(=O)C(=O)c2nccn2C)c(C)n1C | 0.04%
65 | CCOc1ccc(NC(C)C(=O)N/N=C/c2ccccc2O)cc1 (centres undefined) | -0.35%
66 | CC[N+](C)(CC)CCNC(=O)c1c(O)c2ccccc2[nH]c1=O | 0.07%
67 | COc1cccc2c1OC1(CCN(C(=O)Nc3cccc(F)c3)CC1)OC2 | -0.04%
68 | CCOc1ccc(C(=O)Nc2cc3nn(-c4ccc(C)cc4)nc3cc2C)cc1[N+](=O)[O-] | 2.14% (active)
69 | O=C(O)CSc1ccc2nnc(-c3ccc(F)cc3)n2n1 | 0.39%
70 | CC[N+](C)(CC)CCNC(=O)c1c(O)c2c([nH]c1=O)CCCC2 | 2.05% (active)
71 | CCC(c1nnnn1CCC(C)C)N1CCN(c2ccccc2)CC1 (centres undefined) | 0.24%
72 | CC(C)OCCCNC(=O)Nc1cccc(Cl)c1 | 0.02%

Row | SMILES | normalized activity (activation)
73 | O=C1C(=O)N(c2nc3ccccc3s2)C(c2ccc(O)cc2)/C1=C(\O)c1ccc(Cl)cc1 (centres undefined) | -0.15%
74 | N/C(=N\OCc1cc2c(cc1Cl)OCO2)c1nonc1N | 0.4%
75 | COc1cc(Cl)c(C)cc1NC(=O)CCNC(=O)Cn1cnc2sc3c(c2c1=O)CCCC3 | -0.1%
76 | Cc1ccc(Oc2ccc(N(C)C(=O)Nc3ccc(Cl)cc3)cc2)nn1 | 0.86%
77 | C[C@@H](c1ccccc1)n1c(=O)[nH]c2ncc(-c3ccc(C(=O)N4CCN(C)CC4)cc3)nc21 | -0.33%
78 | O=C1C2C3c4ccccc4C(c4ccccc43)C2C(=O)N1CCCCO (centres undefined) | 0.04%
79 | COc1ccccc1NS(=O)(=O)c1cccc(NC(=O)c2cc(=O)[nH]c(=O)[nH]2)c1 | -0.11%
80 | O=C(CN(c1ccccc1)S(=O)(=O)c1ccccc1[N+](=O)[O-])Nc1ccc(F)cc1 | 0.71%
81 | CCOC(=O)C1=C(C)NC(=S)NC1c1cc(OC)ccc1O (centres undefined) | 0.11%
82 | COc1ccc(N2CCN(C(CNC(=O)C(C)C)c3ccco3)CC2)cc1 (centres undefined) | 0%
83 | CN(C)CCNC(=O)c1ccc(-c2cnc3c(NCc4ccc(F)cc4)nccn23)cc1 | -0.01%
84 | N#Cc1c2c(c(-n3ccnc3)n3c1nc1ccccc13)CCC2 | 0.17%
85 | CN(C)c1ccccc1C(=O)c1ccccc1 | 2.06% (active)
86 | CC(C)NCC(=O)N(c1ccccc1)N1CCOCC1 | 0.19%
87 | O=C(CCCOc1ccc(Cl)cc1Cl)N1CCCC1 | 0.05%
88 | CCOc1ccc2nc(N3CCC(NCCc4nc(C)c5c(n4)CCC5)CC3)nc(C)c2c1 | 0.33%
89 | COCCNC(=O)/C(C#N)=C/c1ccc(N2CCOCC2)cc1 | 0.46%
90 | O=c1[nH]c(N2CCOCC2)nc2c1CN(Cc1ccccc1Cl)CC2 | -0.04%
91 | C=CCn1c(=NC(=O)c2ccccc2[N+](=O)[O-])sc2cc(S(N)(=O)=O)ccc21 | 0%
92 | C#CCN(C)C(=O)c1c(C(F)(F)F)nc2c(OC)cccn12 | 1.94% (active)
93 | Cc1cc(C(=O)N2CCC(c3[nH]ncc3-c3ccncc3)CC2)c(C)[nH]1 | 0.63%
94 | COc1ccccc1C1N(Cc2ccccc2)CCN1Cc1ccccc1 | 0.1%
